Measurements as given in PubChem BioAssay AID624297 (National Center for Advancing Translational Sciences (NCATS), 2012).
The whole screen tested about 340,000 compounds, of which about 6,200 (1.8%) were called active. A call without a number means that no potency is given here. Roughly 10% stayed inconclusive and do not appear here. Calls follow the shape of the dose curve; as a rule, active = well fitted activation curve with a large enough effect; inconclusive = small, poorly fitted or top-dose-only effect; inactive = no such curve, though single readings can be large or run the other way. The sample as a whole holds a higher share of actives than the screen did.

Assay: A quantitative high throughput screen for small molecules that induce DNA re-replication in SW480 colon adenocarcinoma cells. Also: nearly all actives have a fitted effect of over 55% in size.
Conditions: Hoechst DNA content imaging, 48 h; series mostly up to 46.1 µM
How it was run: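 250 cells/well; 23 nL cpd via pin tool; 48 hr, 37 C, 5% CO2; Hoechst 40 min; imager read of total nuclear intensity, ex 405/em 500-530 nm.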
Potency is read from the fitted curve at half-maximal effect.

| SMILES | Potency |
| --- | --- |
| O=C(Nc1cccc(-c2cscn2)c1)C1CCN(Cc2ccsc2)CC1 | inactive |
| CC12CCC(C(=O)N(NC(=O)c3ccccc3O)C1=O)C2(C)C (configuration not stated) | 20.6 µM (active) |
| O=C(NN=Cc1ccc([N+](=O)[O-])cc1)C1CC1 | inactive |
| Cc1csc(=O)n1CC(=O)Nc1ccc(S(C)(=O)=O)cc1 | inactive |
| O=S1(=O)CCOC[C@H](Cc2ccccc2)N1Cc1ccccc1Br | inactive |
| COc1cccc(C2CC(c3cccs3)=NN2C(=O)CSC2=NCCS2)c1OC (configuration not stated) | inactive |
| CC(=O)Nc1ccc(OCC(=O)NCc2ccc(C)cc2)cc1 | inactive |
| COc1ccc(N2CCN(C(CNS(=O)(=O)c3ccc(C)cc3)c3ccccc3)CC2)cc1 (configuration not stated) | inactive |
| CCCCCCCCCCOC(=O)Cn1c(COc2cccc(OC)c2)[n+](C)c2ccccc21 | inactive |
| CC(NC(=O)c1ccccc1F)c1cccc2ccccc12 (configuration not stated) | inactive |
| COc1ccc(OC)c2[nH]c(=O)c(CCNC(=O)C(C)(C)C)cc12 | inactive |
| Cc1cccc2cc3c(N)c(C(=O)N4CCCc5ccccc54)sc3nc12 | 5.17 µM (active) |
| Cc1ccccc1NC(=O)c1ccccc1NS(=O)(=O)c1cccc2cccnc12 | inactive |
| NC(CSC1(c2ccccc2)c2ccccc2-c2ccccc21)C(=O)O (configuration not stated) | inactive |
| COC(=O)Cc1nc2c(N)nc(N)nc2[nH]c1=O | inactive |
| Cc1ccc(S(=O)(=O)N2CCC(C(=O)N3CCCCCCC3)CC2)cc1 | inactive |
| CC(NC(=O)COC(=O)c1ccc2ccccc2n1)c1ccccc1 (configuration not stated) | inactive |
| CC(OC(=O)c1cc2ccccc2[nH]1)C(=O)N(C)c1ccccc1 (configuration not stated) | inactive |
| CCOc1ccc(/C=C(/C#N)c2nnc(N3CCOCC3)n2-c2ccccc2)cc1OC | inactive |
| CCOc1ccc2nc(NC(=O)c3cc([N+](=O)[O-])ccc3N3CCOCC3)sc2c1 | inactive |
| CSc1ncnc2c1ncn2CC(=O)C1CCC2C3CCC4=CC(=O)CCC4(C)C3CCC12C (configuration not stated) | inactive |

| SMILES | Potency |
| --- | --- |
| CCOc1ccc(S(=O)(=O)Nc2ccc(OC)nc2)cc1 | inactive |
| Cc1ccc2c(c1)C1C[N+](C)(CC(=O)c3ccccc3)CCC1N2C(=O)c1ccccc1Cl (configuration not stated) | inactive |
| CCCN(CC(=O)Nc1ccccc1C)C(=O)c1ccc(OCC(=O)N2CCOCC2)c(OCC)c1 | inactive |
| O=C(N[C@H]1C/C=C\C(c2ccc(F)cc2)N(Cc2ccccc2)C(=O)C1)OCC1c2ccccc2-c2ccccc21 (some centres not stated) | inactive |
| CCN(C(=O)COC(=O)c1ccccc1O)c1cccc2ccccc12 | inactive |
| Cc1cn([C@H]2CC(F)[C@@H](CO)O2)c(=O)[nH]c1=O (some centres not stated) | inactive |
| O=C(O)c1ccc(Cn2cnc3c(=S)nc[nH]c32)cc1 | inactive |
| COc1ccc(CS(=O)/C(Cl)=C(/Cl)C(=O)Nc2ccc(OC)nc2)cc1 (configuration not stated) | 0.259 µM (active) |
| COc1ccc(NS(=O)(=O)c2ccc(N3CCOCC3)c(NC(=O)/C=C/C(=O)O)c2)cc1 | inactive |
| Cc1ccccc1N1CCN(CCCOc2ccc3c(C)cc(=O)oc3c2)CC1 | inactive |
| Cc1cc(Cl)ccc1OCCCC(=O)NCc1ccncc1 | inactive |
| CCOc1cccc(SCc2noc(C(=O)NC(C)C)c2C(=O)O)c1 | inactive |
| O=C1C=CN2CCCC2CC1 (configuration not stated) | inactive |
| Cc1ccc(Cn2c(C)c3cnn(CC(=O)NCCN4CCOCC4)c(=O)c3c2C)cc1 | inactive |
| Cc1cccc(Nc2nc3c(S(=O)(=O)c4ccccc4)nnn3c3ccccc23)c1C | inactive |
| CN(C)S(=O)(=O)c1cccc(-c2nn(-c3ccccc3)cc2/C=C2\SC(=S)N(CC(=O)O)C2=O)c1 | 16.4 µM (active) |
| Cc1ccc(C)c(S(=O)(=O)N(C)c2ccc(OC(=O)C3CCN(C(=O)c4ccc(F)cc4)CC3)cc2)c1 | inactive |
| COc1ccc(CCNC(=O)COC(=O)Cc2ccccc2F)cc1 | inactive |
| O=C1C=C(c2ccc(Cl)cc2)C(=O)N1Nc1ccccc1 | 6.51 µM (active) |
| O=C(NCCC1CCCCN1S(=O)(=O)c1ccccc1)C(=O)NCC1CCCO1 (configuration not stated) | inactive |
| NC(=S)NN=C1CCCC(C(F)(F)F)C1 (configuration not stated) | inactive |

| SMILES | Potency |
| --- | --- |
| N#Cc1c(-c2ccccc2)cc(-c2ccccc2)nc1SCC(=O)O | inactive |
| OCC1(CCOc2ccccc2)CCN(Cc2cn[nH]c2-c2ccccc2)CC1 | inactive |
| CN1C(c2ccc(F)cc2)=CS/C1=C(/C#N)c1nnc2n1-c1ccccc1SC2 | inactive |
| Cc1cccn2c(=O)c3cc(C(=O)NCC4CCCO4)c(=N)n(Cc4ccc(F)cc4)c3nc12 (configuration not stated) | 8.2 µM (active) |
| COc1ccc2ccccc2c1/C=N/NC(=O)c1cc(C)[nH]n1 | inactive |
| C[C@@H](NC(=O)OC(C)(C)C)c1nnc(S(=O)(=O)Cc2ccccc2)o1 | 13 µM (active) |
| O=C1c2ccccc2C(=O)N1CCC#Cc1ccc2cc(C3(O)CCCCC3)oc(=O)c2c1 | inactive |
| Cc1cccc(C(=O)NCC(=O)OCC(=O)N2CC3(C)CC2CC(C)(C)C3)c1 (configuration not stated) | inactive |
| O=C(c1ccc2c(c1)C(=O)N(Cc1ccncc1)C2=O)N1CCN(S(=O)(=O)c2ccc(OC(F)(F)F)cc2)CC1 | inactive |
| COc1ccc(Nc2oc(-c3ccccc3Cl)nc2C#N)cc1 | 10.3 µM (active) |
| Cc1ccc(NC(=O)COC(=O)C2CC2)cc1S(=O)(=O)N1CCOCC1 | inactive |
| O=C(COC(=O)CN1C(=O)C2CCCCC2C1=O)Nc1ccc(F)c(F)c1F (configuration not stated) | inactive |
| CC(=O)Oc1ccc2c(c1)C(=O)c1ccccc1C2=O | inactive |
| CN1C(=O)c2ccc(NC(=O)C3CCCCC3)cc2C1=O | 16.4 µM (active) |
| CCCCN(CCCC)CC(O)Cn1c2ccccc2c(=O)c2ccccc21 (configuration not stated) | 7.31 µM (active) |
| O=C(COC(=O)c1ccc([N+](=O)[O-])o1)NC12CC3CC(CC(C3)C1)C2 | inactive |
| O=C(C1CCN(Cc2ccc(Cl)cc2)CC1)N1CCN(Cc2ccc3c(c2)OCO3)CC1 | inactive |
| CC1CCCCC1NC(=O)Cn1cnc2c1c(=O)n(C)c(=O)n2C (configuration not stated) | inactive |
| Cc1cc(C)nc(NC(=O)Nc2ccccc2C(F)(F)F)n1 | 16.4 µM (active) |
| CC(C(=O)NC1CCS(=O)(=O)C1)N1C(=O)/C(=C/c2ccc(Cl)cc2)SC1=S (configuration not stated) | inactive |
